# In all, about 5,700 compounds went through this assay and about 85 (1%) were called active. The sample holds actives, similar compounds and a random draw of the others, so the mix is not that of the screen. No stated cut-off is given here; in the data, active means p53-positive nuclei above about 36% (passing the limit was not always enough); inactive means the rest.
# Legend:
# [1] = nuclear p53 accumulation, HPV+ cells – imaging, p53-positive nuclei imaging, 24 h, 48 h (AID 1508601); conditions: 24/48 h
# [2] = target: Cellular tumor antigen p53 (Homo sapiens) (UniProt P04637); assay: as above; conditions: 24/48 h, stronger effect = higher value
# Chain of Cellular tumor antigen p53 (Homo sapiens) (P04637 whole entry, looked up): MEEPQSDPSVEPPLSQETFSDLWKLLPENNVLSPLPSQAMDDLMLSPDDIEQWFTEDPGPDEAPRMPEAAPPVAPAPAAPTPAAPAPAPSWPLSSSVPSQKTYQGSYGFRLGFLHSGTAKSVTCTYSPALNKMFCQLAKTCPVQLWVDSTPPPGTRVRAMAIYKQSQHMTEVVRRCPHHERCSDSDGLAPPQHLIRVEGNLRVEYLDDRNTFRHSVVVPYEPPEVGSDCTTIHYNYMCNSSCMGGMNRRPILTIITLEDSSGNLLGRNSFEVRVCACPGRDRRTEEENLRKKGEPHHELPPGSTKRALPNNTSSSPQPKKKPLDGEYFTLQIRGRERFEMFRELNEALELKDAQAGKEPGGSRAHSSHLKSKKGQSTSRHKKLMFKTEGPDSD
# [3] = measured here: cell number at 24 h, Library stock concentration: 3.33 mM
# [4] = measured here: cell number at 48 h, Library stock concentration: 3.33 mM
# [5] = Library stock concentration: 3.33 mM
# [6] = measured here: p53 positive nuclei at 24 h, Library stock concentration: 3.33 mM
# [7] = measured here: cell number at 24 h, Library stock concentration: 10 mM
# [8] = measured here: cell number at 48 h, Library stock concentration: 10 mM
# [9] = Library stock concentration: 10 mM
# [10] = measured here: p53 positive nuclei at 24 h, Library stock concentration: 10 mM
# [11] = measured here: cell number at 24 h, concentration not given here
# [12] = measured here: cell number at 48 h, concentration not given here
# [13] = measured here: p53 positive nuclei at 24 h, concentration not given here
smiles,measurement,setting,value
O=C(O)c1ccc(C=C2SC(=S)N(c3cccc(C(F)(F)F)c3)C2=O)cc1,"nuclei count, normalised",[1]; [3],76.4%
same,"nuclei count, normalised",[1]; [4],78.4%
same,"p53-positive nuclei, normalised",[2]; [5],-0.0579% (inactive)
same,"p53-positive nuclei, normalised",[2]; [6],-0.316%
COc1ccc(N2C(=O)C(=Cc3ccc([N+](=O)[O-])s3)SC2=S)cc1,"nuclei count, normalised","[1]; measured here: cell number at 24 h, Library stock concentration: 500 nM",117%
same,"nuclei count, normalised","[1]; measured here: cell number at 24 h, Library stock concentration: 1.5 uM",113%
same,"nuclei count, normalised","[1]; measured here: cell number at 24 h, Library stock concentration: 4.6 uM",108%
same,"nuclei count, normalised","[1]; measured here: cell number at 24 h, Library stock concentration: 13.7 uM",110%
same,"nuclei count, normalised","[1]; measured here: cell number at 24 h, Library stock concentration: 41 uM",105%
same,"nuclei count, normalised","[1]; measured here: cell number at 24 h, Library stock concentration: 123 uM",88.7%
same,"nuclei count, normalised","[1]; measured here: cell number at 24 h, Library stock concentration: 370 uM",69.2%
same,"nuclei count, normalised","[1]; measured here: cell number at 24 h, Library stock concentration: 1.111 mM",62.1%
same,"nuclei count, normalised","[1]; measured here: cell number at 24 h, Library stock concentration: 3.333 mM",48.5%
same,"nuclei count, normalised",[1]; [7],37.6%
same,"nuclei count, normalised","[1]; measured here: cell number at 48 h, Library stock concentration: 500 nM",110%
same,"nuclei count, normalised","[1]; measured here: cell number at 48 h, Library stock concentration: 1.5 uM",106%
same,"nuclei count, normalised","[1]; measured here: cell number at 48 h, Library stock concentration: 4.6 uM",107%
same,"nuclei count, normalised","[1]; measured here: cell number at 48 h, Library stock concentration: 13.7 uM",104%
same,"nuclei count, normalised","[1]; measured here: cell number at 48 h, Library stock concentration: 41 uM",108%
same,"nuclei count, normalised","[1]; measured here: cell number at 48 h, Library stock concentration: 123 uM",87.8%
same,"nuclei count, normalised","[1]; measured here: cell number at 48 h, Library stock concentration: 370 uM",59.1%
same,"nuclei count, normalised","[1]; measured here: cell number at 48 h, Library stock concentration: 1.111 mM",49.4%
same,"nuclei count, normalised","[1]; measured here: cell number at 48 h, Library stock concentration: 3.333 mM",31.9%
same,"nuclei count, normalised",[1]; [8],24.4%
same,"p53-positive nuclei, normalised",[2]; Library stock concentration: 500 nM,0.221% (inactive)
same,"p53-positive nuclei, normalised",[2]; Library stock concentration: 1.5 uM,0.0846% (inactive)
same,"p53-positive nuclei, normalised",[2]; Library stock concentration: 4.6 uM,0.192% (inactive)
same,"p53-positive nuclei, normalised",[2]; Library stock concentration: 13.7 uM,-0.0302% (inactive)
same,"p53-positive nuclei, normalised",[2]; Library stock concentration: 41 uM,0.353% (inactive)
same,"p53-positive nuclei, normalised",[2]; Library stock concentration: 123 uM,5.11% (inactive)
same,"p53-positive nuclei, normalised",[2]; Library stock concentration: 370 uM,28.8% (inactive)
same,"p53-positive nuclei, normalised",[2]; Library stock concentration: 1.111 mM,38.4% (inactive)
same,"p53-positive nuclei, normalised",[2]; Library stock concentration: 3.333 mM,79.8% (active)
same,"p53-positive nuclei, normalised",[2]; [9],117% (active)
same,"p53-positive nuclei, normalised","[2]; measured here: p53 positive nuclei at 24 h, Library stock concentration: 500 nM",-0.0612%
same,"p53-positive nuclei, normalised","[2]; measured here: p53 positive nuclei at 24 h, Library stock concentration: 1.5 uM",0.0572%
same,"p53-positive nuclei, normalised","[2]; measured here: p53 positive nuclei at 24 h, Library stock concentration: 4.6 uM",0.0046%
same,"p53-positive nuclei, normalised","[2]; measured here: p53 positive nuclei at 24 h, Library stock concentration: 13.7 uM",0.00591%
same,"p53-positive nuclei, normalised","[2]; measured here: p53 positive nuclei at 24 h, Library stock concentration: 41 uM",0.0741%
same,"p53-positive nuclei, normalised","[2]; measured here: p53 positive nuclei at 24 h, Library stock concentration: 123 uM",5.3%
same,"p53-positive nuclei, normalised","[2]; measured here: p53 positive nuclei at 24 h, Library stock concentration: 370 uM",28.7%
same,"p53-positive nuclei, normalised","[2]; measured here: p53 positive nuclei at 24 h, Library stock concentration: 1.111 mM",41.6%
same,"p53-positive nuclei, normalised","[2]; measured here: p53 positive nuclei at 24 h, Library stock concentration: 3.333 mM",85.9%
same,"p53-positive nuclei, normalised",[2]; [10],121%
C/C=C/C(=O)O[C@H](COCCCCCCCCCCCCCCCC)COP(=O)([O-])OCC[N+](C)(C)C,"nuclei count, normalised",[1]; [11],91.3%
same,"nuclei count, normalised",[1]; [12],103%
same,"p53-positive nuclei, normalised",[2]; concentration not given here,-0.0567% (inactive)
same,"p53-positive nuclei, normalised",[2]; [13],0.0947%
CCCCCCCCCCCCCCCCCC(=O)OCC,"nuclei count, normalised",[1]; [11],111%
same,"nuclei count, normalised",[1]; [12],110%
same,"p53-positive nuclei, normalised",[2]; concentration not given here,-0.0271% (inactive)
same,"p53-positive nuclei, normalised",[2]; [13],-0.00774%
N=c1ccn2c(n1)OC1C(O)C(CO)OC12 (configuration not stated),"nuclei count, normalised",[1]; [3],61.4%
same,"nuclei count, normalised",[1]; [4],51.8%
same,"p53-positive nuclei, normalised",[2]; [5],0.1% (inactive)
same,"p53-positive nuclei, normalised",[2]; [6],-0.25%
Nc1cccc(OCc2ccccc2)c1,"nuclei count, normalised","[1]; measured here: cell number at 24 h, Library stock concentration: 46 uM",111%
same,"nuclei count, normalised","[1]; measured here: cell number at 24 h, Library stock concentration: 278 uM",109%
same,"nuclei count, normalised","[1]; measured here: cell number at 24 h, Library stock concentration: 1.67 mM",109%
same,"nuclei count, normalised",[1]; [7],99%
same,"nuclei count, normalised","[1]; measured here: cell number at 48 h, Library stock concentration: 46 uM",106%
same,"nuclei count, normalised","[1]; measured here: cell number at 48 h, Library stock concentration: 278 uM",111%
same,"nuclei count, normalised","[1]; measured here: cell number at 48 h, Library stock concentration: 1.67 mM",109%
same,"nuclei count, normalised",[1]; [8],103%
same,"p53-positive nuclei, normalised",[2]; Library stock concentration: 46 uM,-0.0623% (inactive)
same,"p53-positive nuclei, normalised",[2]; Library stock concentration: 278 uM,-0.108% (inactive)
same,"p53-positive nuclei, normalised",[2]; Library stock concentration: 1.67 mM,0.151% (inactive)
same,"p53-positive nuclei, normalised",[2]; [9],0.0982% (inactive)
same,"p53-positive nuclei, normalised","[2]; measured here: p53 positive nuclei at 24 h, Library stock concentration: 46 uM",-0.0998%
same,"p53-positive nuclei, normalised","[2]; measured here: p53 positive nuclei at 24 h, Library stock concentration: 278 uM",-0.155%
same,"p53-positive nuclei, normalised","[2]; measured here: p53 positive nuclei at 24 h, Library stock concentration: 1.67 mM",0.0148%
same,"p53-positive nuclei, normalised",[2]; [10],-0.152%

# Reference: PubChem BioAssay AID1508601 (ICCB-Longwood Screening Facility, Harvard Medical School, 2020)
